In PubChem BioAssay AID652104 (National Center for Advancing Translational Sciences (NCATS), 2013):
In all, about 410,000 compounds went through this assay and about 7,200 (1.8%) were called active. Another 7% or so got no clear call; they are omitted. Shown is part of a subset that was picked to be rich in actives. Unmarked numbers belong to inactive results. The call rests on the fitted dose curve; in most records, active means well fitted activation curve with a large enough effect; inconclusive means small, poorly fitted or top-dose-only effect, or another doubt; inactive means no such curve, though single readings can be large or run the other way.

Assay: qHTS of TDP-43 Inhibitors; further: nearly all actives have a fitted effect of over 50% in size; on growth rescue (activation): % of control where 0% means no effect
Settings: TDP-43 expressing yeast growth rescue, BacTiter-Glo, 24 h; series mostly up to 46.1 µM; growth rescue (activation): at the top concentration
Description: The goal of this project is to identify new chemical probes capable of reversing the toxicity associated with TDP-43 which is associated with frontotemporal lobar degeneration and amyotrophic lateral sclerosis. These compounds will provide a complementary approach to deciphering the tangled mechanisms of toxicity and protection that we have uncovered through genome-wide genetic screens and are beginning to uncover in a large-scale proteomics analysis with mass spectroscopy.
To this end, a miniaturized assay was developed to be screened against the Molecular Libraries Small Molecule Repository (MLSMR) to discover TDP-43 inhibitors. Please note that in the set-up this yeast-based assay compounds that inhibit as TDP-43, have a read-out as activators.
NIH Chemical Genomics Center [NCGC]
NIH Molecular Libraries Probe Centers Network [MLPCN]
Assay Submitter (PI): Susan Lindquist, Whitehead Institute/MIT
Dispense 2.5 microL yeast galactose medium per 1536-well plate, pin compound, dispense 2.5 microL TDP-43 expressing yeast in galactose medium at OD600=0.02 (pregrown in raffinose medium to mid-log phase) per well, incubate for 24 hr at 30 deg C, and cell growth will be measured using 5 microL of Bactiter/Glo reagent to entire plate and read using Luminescence Protocol in ViewLux.
Potency means the concentration at half of the fitted maximal effect.

| Compound | Potency | growth rescue (activation) |
| --- | --- | --- |
| Cc1cccc2c(=O)cc(CSc3ccccc3NC(=O)C(C)C)[nH]c12 | – | -0.795% |
| CCOc1ccc(N(CC)S(=O)(=O)N2CCCC(C(=O)NCc3ccc(SC)cc3)C2)cc1 (stereo not given) | – | 14.4% |
| CCOc1ccc(C2CC(=O)c3c([nH]c(C(=O)OCc4ccccc4)c3C)C2)cc1 (stereo not given) | – | 13.5% |
| COc1ccccc1NC(=O)c1oc2ccccc2c1NC(=O)C(C)C | – | 15.9% |
| CCOc1ccc(CNC(=O)c2cc(=O)[nH]c3ccc(S(=O)(=O)N4CCCCC4)cc23)cc1 | – | 0% |
| COc1ccccc1CC(=O)Nc1ccc([N+](=O)[O-])cc1OC | 11.2 µM (active) | – |
| CCOC(=O)c1cc2c(=O)n3ccccc3nc2n(CC2CCCO2)c1=NC(=O)c1ccccc1Br (stereo not given) | – | 20.8% |
| O=C(Nc1nnc(S(=O)(=O)N2CCCc3ccccc32)s1)c1cccc(F)c1 | – | 18.6% |
| CCc1cc2c(NC3CCCC3)ncnc2s1 | 12.6 µM (active) | – |
| Cc1ccc(-c2ccc(CN3C(C(C)C)C(=O)N(Cc4cn(CCC5OCCCO5)nn4)CCS3(=O)=O)cc2)cc1 (stereo not given) | 35.5 µM (active) | – |
| Cc1ccc(-c2ccc(/C=C(\C#N)C(N)=S)o2)c([N+](=O)[O-])c1 | 22.4 µM (active) | – |
| Cc1ccccc1S(=O)(=O)NC(=O)C1(C)CCN1C(=O)C1(c2ccc(Cl)cc2)CC1 (stereo not given) | 28.2 µM (active) | – |
| CC(C)c1ccc(NC(=O)c2ccc3c(O)c(S(=O)(=O)c4ccccc4)c(=O)[nH]c3c2)cc1 | – | 19.2% |
| CC1CCc2c(nc3ncnn3c2Nc2ccc(OC(F)(F)F)cc2)C1 (stereo not given) | – | -0.0857% |
| COc1cccc(Cn2c(SCc3ccc(C(=O)N4CCC(C)CC4)cc3)nc3ccncc32)c1 | – | 1.69% |
| COc1ccc(OC)c(-n2nnc3c(sc4nc(C)c(Br)c(C)c43)c2=O)c1 | – | 14.9% |
| Cc1cccc(C(CC(=O)NCC2(c3ccccc3)CCCC2)c2ccccc2)c1O (stereo not given) | – | 1.56% |
| COc1cc(C(O)c2nc(-c3cnn(C)c3)cs2)ccc1F (stereo not given) | – | 0% |
| C/C(=N\NC(=O)Cc1ccccc1[N+](=O)[O-])c1cccnc1 | – | 6.54% |
| COc1ccccc1CNC(=O)CCCn1c(=O)c2ccccc2n(CC(=O)Nc2ccc(C)cc2Cl)c1=O | – | 9.64% |
| CC(C)NC(=O)c1nn(-c2ccccc2F)nc1CO | – | 2.75% |
| CCc1cc2c(cc3c(=O)n(CC(=O)NCCc4ccc(OC)c(OC)c4)ncn32)s1 | – | 7.79% |
| Cc1ccc(CNC(=O)CCc2c(C)nc3nc(CNC(=O)OC(C)(C)C)nn3c2C)cc1 | – | 9.83% |
| O=C(CSc1ccccc1)Nc1cccc(S(=O)(=O)N2CCOCC2)c1 | – | 10.9% |
| COc1cccc(-c2nnc(SCC(=O)N3CCC(C)CC3)o2)c1 | – | 42.2% |

| Compound | Potency | growth rescue (activation) |
| --- | --- | --- |
| CCOc1ccc(NC(=O)c2ccc(CSc3nnnn3C)cc2)cc1 | – | -9.01% |
| Cc1ccc2c(N)c(C(=O)c3ccccc3)sc2n1 | 14.1 µM (active) | – |
| COc1ccc(-c2onc(C)c2C)cc1S(=O)(=O)NCc1cccs1 | – | 9.4% |
| CNC(=O)c1csc(Cc2c(Cl)sc3ccc(Cl)cc23)n1 | 20 µM (active) | – |
| C[C@@H](Nc1nc(-c2ccccc2)nc2c1oc1ccccc12)C(=O)O | – | 1.72% |
| CN(C)CCCNC(=S)N1CCN(c2nc(-c3ccccc3)cs2)CC1 | – | -17.3% [at 1.82 µM] |
| CS(=O)(=O)N(CC(=O)Nc1ccc(Cl)c(Cl)c1)C1CCCCC1 | 15.8 µM (active) | – |
| Cc1cc2n(n1)C(c1cc(C(C)(C)C)c(O)cc1O)Nc1ccccc1-2 (stereo not given) | – | 0% |
| Cc1ccc2oc3c(c(=O)c2c1)C(c1ccc(O)cc1)N(Cc1ccc2c(c1)OCO2)C3=O (stereo not given) | – | -1.95% |
| Cc1c(CNC(C)c2ccccc2)c(C(=O)O)c(C)n1Cc1c(F)cccc1Cl (stereo not given) | – | -5.06% |
| CCCC(=O)N1CCC1(C)C(=O)NS(=O)(=O)c1ccc(Cl)cc1 (stereo not given) | – | 20.4% |
| CCOC(=O)c1ccc[n+](CC(=O)Nc2ccccc2OC(F)F)c1 | – | 1.27% [at 0.397 µM] |
| Cc1ccc(NC(=O)CN2C(=O)C(c3ccc(F)cc3)=NC23CCCCCC3)c(C)c1 | – | 7.76% |
| Cn1c(=O)n(Cc2c(F)cccc2Cl)c(=O)c2c1nc1n2CCN1c1ccc(F)cc1 | – | 9.24% |
| COc1ccc(/C(N)=N/OC(=O)CCCc2ccccc2)cc1 | 22.4 µM (active) | – |
| CCCC(=O)Nc1cc2nn(-c3ccccc3)nc2cc1C | – | 20.7% |
| Cc1cc(C)cc(OCC(=O)Nc2nc(-c3ccc(F)cc3)ns2)c1 | – | 6.88% |
| CCn1c(=O)c2cc(C(=O)Nc3cccc(C(C)=O)c3)sc2c2ccccc21 | – | 6.15% |
| Cc1ccc(CNC(=O)CCC(=O)N2Cc3ccccc3Oc3ncccc32)cc1 | – | 14.9% [at 9.22 µM] |
| Cc1ccccc1CSCCNC(=O)C1CCN(S(=O)(=O)Cc2ccccc2)CC1 | – | 16.1% |
| CC(=O)c1cccc(Nc2ccc3cc(S(=O)(=O)N4CCC(C)CC4)ccc3n2)c1 | – | 26.4% |
| N#Cc1ccc(C(C(=O)NCc2ccccc2)n2c(=O)c(-c3ccco3)nc3ccccc32)cc1 (stereo not given) | – | 16.3% |
| CCn1c(COc2ccc(OC)cc2)nnc1SCC(=O)Nc1cc(OC)ccc1OC | 17.8 µM (active) | – |
| O=C(O)COCC(=O)NCc1csc2ccc(Cl)cc12 | – | -10.6% |
| O=C(NCCCN1CCN(c2cccc(Cl)c2)CC1)c1nnc(Cc2ccc(F)cc2Cl)o1 | – | 14.6% |
